Many of the other results were omitted from the sample, so the strongest signals are more common in it than they were.
Key:
Assay in all cases: glycan array binding signal (z-score within array); higher = stronger binding
Settings in all cases: glycan notation: IUPAC condensed, linker removed
[1] = molecular target: Man(a1-2)Man(a1-3)[Man(a1-2)Man(a1-6)]Man
Method in brief: (§1)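 Columns mapping to the same glycan were averaged after glycan names were converted to IUPAC-condensed notation. The data come from 3228 arrays in the Consortium for Functional Glycomics database, limited to those with an available protein sequence. Binding is reported as a within-array Z-score averaged across arrays of one protein sequence and across linkers.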

[2] = molecular target: Man(a1-2)Man(a1-3)[Man(a1-2)Man(a1-6)]Man(a1-6)[Man(a1-2)Man(a1-2)Man(a1-3)]Man
Method in brief: as §1

[3] = molecular target: Man(a1-2)Man(a1-6)[Man(a1-3)]Man(a1-6)[Man(a1-2)Man(a1-2)Man(a1-3)]Man(b1-4)GlcNAc(b1-4)GlcNAc
Method in brief: as §1

[4] = molecular target: Man(a1-3)[Man(a1-6)]Man(a1-6)[Man(a1-3)]Man
Method in brief: as §1

[5] = molecular target: Neu5Ac(a2-3)Gal(b1-3)GalNAc(b1-3)Gal(a1-4)Gal(b1-4)Glc
Method in brief: as §1

[6] = molecular target: Neu5Ac(a2-3)Gal(b1-3)GlcNAc(b1-3)Gal(b1-3)GlcNAc
Method in brief: as §1

[7] = molecular target: Neu5Ac(a2-3)Gal(b1-3)GlcNAc6S
Method in brief: as §1

[8] = molecular target: Neu5Ac(a2-3)Gal(b1-3)[Fuc(a1-4)]GlcNAc
Method in brief: as §1

[9] = molecular target: Neu5Ac(a2-3)Gal(b1-3)[Fuc(a1-4)]GlcNAc(b1-3)Gal(b1-3)[Fuc(a1-4)]GlcNAc
Method in brief: as §1

[10] = molecular target: Neu5Ac(a2-3)Gal(b1-4)GlcNAc(b1-2)Man(a1-3)[Neu5Ac(a2-3)Gal(b1-4)GlcNAc(b1-2)Man(a1-6)]Man(b1-4)GlcNAc(b1-4)[Fuc(a1-6)]GlcNAc
Method in brief: as §1

[11] = molecular target: Neu5Ac(a2-3)Gal(b1-4)GlcNAc(b1-2)[Neu5Ac(a2-3)Gal(b1-4)GlcNAc(b1-6)]Man(a1-6)[Neu5Ac(a2-3)Gal(b1-4)GlcNAc(b1-2)Man(a1-3)][GlcNAc(b1-4)]Man(b1-4)GlcNAc(b1-4)GlcNAc
Method in brief: as §1

[12] = molecular target: Neu5Ac(a2-3)Gal(b1-4)GlcNAc(b1-3)Gal(b1-4)GlcNAc(b1-6)[Gal(b1-3)]GalNAc
Method in brief: as §1

[13] = molecular target: Neu5Ac(a2-3)Gal(b1-4)GlcNAc(b1-6)GalNAc
Method in brief: as §1

[14] = molecular target: Neu5Ac(a2-3)Gal(b1-4)[Fuc(a1-3)]GlcNAc6S
Method in brief: as §1

[15] = molecular target: Neu5Ac(a2-3)[GalNAc(b1-4)]Gal(b1-4)Glc
Method in brief: as §1

[16] = molecular target: Neu5Ac(a2-3)[GalNAc(b1-4)]Gal(b1-4)GlcNAc(b1-3)GalNAc
Method in brief: as §1

[17] = molecular target: Neu5Ac(a2-6)Gal(b1-4)GlcNAc(b1-2)Man(a1-3)[Neu5Ac(a2-6)Gal(b1-4)GlcNAc(b1-2)Man(a1-6)]Man(b1-4)GlcNAc(b1-4)[Fuc(a1-6)]GlcNAc
Method in brief: as §1

[18] = molecular target: Neu5Ac(a2-6)Gal(b1-4)GlcNAc(b1-3)Gal(b1-4)GlcNAc(b1-3)[Neu5Ac(a2-6)Gal(b1-4)GlcNAc(b1-3)Gal(b1-4)GlcNAc(b1-6)]GalNAc
Method in brief: as §1

[19] = molecular target: Neu5Ac(a2-6)Gal(b1-4)GlcNAc(b1-3)Gal(b1-4)[Fuc(a1-3)]GlcNAc(b1-3)Gal(b1-4)[Fuc(a1-3)]GlcNAc
Method in brief: as §1

[20] = molecular target: Neu5Ac(a2-6)Gal(b1-4)GlcNAc(b1-6)[Gal(b1-3)]GalNAc
Method in brief: as §1

[21] = molecular target: Neu5Ac(a2-6)Gal(b1-4)GlcNAc6S
Method in brief: as §1

[22] = molecular target: Neu5Ac(a2-6)GalNAc(b1-4)GlcNAc6S
Method in brief: as §1

Neu5Ac(a2-8)Neu5Ac = molecular target: Neu5Ac(a2-8)Neu5Ac
Method in brief: as §1

[23] = molecular target: Neu5Ac(a2-8)Neu5Ac(a2-8)Neu5Ac
Method in brief: as §1

[24] = molecular target: Neu5Ac(a2-8)Neu5Ac(a2-8)Neu5Ac(a2-3)[GalNAc(b1-4)]Gal(b1-4)Glc
Method in brief: as §1

[25] = molecular target: Neu5Gc(a2-3)Gal(b1-3)[Fuc(a1-4)]GlcNAc
Method in brief: as §1

[26] = molecular target: Neu5Gc(a2-3)Gal(b1-4)GlcNAc
Method in brief: as §1

[27] = molecular target: Neu5Gc(a2-8)Neu5Ac(a2-3)Gal(b1-4)GlcNAc
Method in brief: as §1

B1: Pwp2 (Candida glabrata) (protein)
chain: MGSSHHHHHHSSGLVPRGSHMASKNPVELNNVCTFPNDYGRIPGFTVLVGRLGLLISASDYKELLRYPGAFLIATQDTMTTSPNFELTGFPFFTGLYGLTVFPLDLLVELRGYFVPPNSGQYTFTLSDSDDAAIIFLGNPSAFPCGDLQNWPKPSEEDITVTDHLFPSRTLYLIEGVAYPMRIAYYNGIGAGRLNAAFIDPSGTRHTNWEGYIWQYDPCSTCTYS
glycan array binding signal (z-score) [1]: -0.477
glycan array binding signal (z-score) [2]: -0.722
glycan array binding signal (z-score) [3]: -0.467
glycan array binding signal (z-score) [4]: 5.45
glycan array binding signal (z-score) [5]: -0.307
glycan array binding signal (z-score) [6]: -0.269
glycan array binding signal (z-score) [7]: -0.456
glycan array binding signal (z-score) [8]: 0.549
glycan array binding signal (z-score) [9]: 4
glycan array binding signal (z-score) [10]: 0.96
glycan array binding signal (z-score) [11]: 4.22
glycan array binding signal (z-score) [12]: 1.44
glycan array binding signal (z-score) [13]: 4.01
glycan array binding signal (z-score) [14]: 0.309
glycan array binding signal (z-score) [15]: 0.443
glycan array binding signal (z-score) [16]: 0.085
glycan array binding signal (z-score) [17]: 1.79
glycan array binding signal (z-score) [18]: -0.059
glycan array binding signal (z-score) [19]: -0.077
glycan array binding signal (z-score) [20]: 3.56
glycan array binding signal (z-score) [21]: -0.426
glycan array binding signal (z-score) [22]: 4.86
glycan array binding signal (z-score) (Neu5Ac(a2-8)Neu5Ac): -0.04
glycan array binding signal (z-score) [23]: -0.203
glycan array binding signal (z-score) [24]: 0.537
glycan array binding signal (z-score) [25]: -0.072
glycan array binding signal (z-score) [26]: 0.982
glycan array binding signal (z-score) [27]: -0.437
